# Source: PubChem BioAssay
# The entries come from a sample that favours hits as a whole.
# Shiga toxin inh: A qHTS for Small Molecule Inhibitors of Shiga Toxin; 9.2% of 290,000 active; inhibition, % at 38.7 µM; Vero cells, Shiga toxin protein synthesis inhibition reporter; in the data active = inhibition mostly above about 28%, no sharp cut-off; inactive = mostly below about 43%; note: 0% is about no effect
# NS1 inh: qHTS Assay for Inhibitors of Influenza NS1 Protein Function; Potency, µM (highest dose often 46.1 µM), for inactives: top-dose activity, positive = more growth; 0.4% of 270,000 active; note: potency is the fitted concentration of half-maximal effect; actives are rising curves; nearly all actives have a fitted effect of over 50% in size
#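 Growth recovery, yeast-based: influenza A NS1 expressed in S. cerevisiae causes slow growth, and suppressors are detected by OD600. The parent strain without NS1 is used as positive control.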
# SARS PLP yeast: qHTS of Yeast-based Assay for SARS-CoV PLP | S. cerevisiae expressing SARS-CoV PLpro, growth rescue | Potency, µM (series often up to 32.9 µM), for the others: at the top dose activity, positive = growth rescue, hits mostly activators | 0.19% of 330,000 active | AID 485353, 2010; note: potency is the fitted concentration of half-maximal effect; 0% is about no effect; nearly all actives have a fitted effect of over 55% in size
# LmPK inhibitor: qHTS Assay for Inhibitors of Leishmania Mexicana Pyruvate Kinase (LmPK). Q27686. purified LmPK, Kinase-Glo ATP luminescence, 1 h. Potency, µM (highest dose often 57.5 µM), for the others: at the top dose activity change, negative = inhibition, actives largely listed as inhibitors. 0.37% of 290,000 active; active = well fitted curve in the direction sought with a large enough effect; inconclusive = small, poorly fitted or top-dose-only effect, or another doubt; inactive = no such curve, though single readings can be large; an effect the other way counts as inactive or inconclusive; note: potency is the fitted concentration of half-maximal effect; % is set by controls: 0 for no effect and ±100 for the full control effect
# Target sequence (Q27686 whole entry, looked up): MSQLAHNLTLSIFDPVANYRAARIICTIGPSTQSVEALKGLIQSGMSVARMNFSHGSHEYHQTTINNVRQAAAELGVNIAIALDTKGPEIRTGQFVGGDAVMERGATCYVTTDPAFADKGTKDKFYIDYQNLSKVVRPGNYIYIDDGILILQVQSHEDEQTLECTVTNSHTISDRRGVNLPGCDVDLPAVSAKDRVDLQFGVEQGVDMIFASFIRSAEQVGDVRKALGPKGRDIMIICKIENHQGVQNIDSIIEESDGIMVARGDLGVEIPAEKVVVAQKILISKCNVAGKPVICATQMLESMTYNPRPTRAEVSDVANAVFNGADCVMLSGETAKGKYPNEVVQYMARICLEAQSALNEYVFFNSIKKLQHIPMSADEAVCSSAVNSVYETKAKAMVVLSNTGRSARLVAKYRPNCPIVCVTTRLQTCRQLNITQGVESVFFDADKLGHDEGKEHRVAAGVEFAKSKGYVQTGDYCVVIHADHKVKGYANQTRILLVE
#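 Screened at intermediate enzyme activity to detect both inhibitors and activators: LmPK at 0.1 nM, with a 0.5 nM enzyme column as activation reference. PEP 0.5 mM, ADP 0.1 mM; ATP detected by luminescence after 1 h.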
# Cycloheximide cs: Cycloheximide Counterscreen for Small Molecule Inhibitors of Shiga Toxin; cell reporter, cycloheximide protein synthesis inhibition counterscreen; max response, %; 12% of 300,000 active; in the data active = max response mostly above about 13%, no sharp cut-off; inactive = mostly below about 14%; note: read at 38.3 µM for the half of the compounds with a filed dose; 0% is about no effect
# Tb PYK inh: qHTS of Trypanosoma Brucei Inhibitors; pyruvate kinase (Trypanosoma brucei), Q57TT1; TbPYK enzyme, Kinase-Glo Plus ATP luminescence, 45 min; Potency, µM (doses to about 76.8 µM), for the others: at the highest dose activity, negative = inhibition, hits mostly inhibitors; 0.12% of 410,000 active; active = well fitted curve in the direction sought with a large enough effect; inconclusive = small, poorly fitted or top-dose-only effect, or another doubt; inactive = no such curve, though single readings can be large; an effect the other way counts as inactive or inconclusive; note: potency is the fitted concentration of half-maximal effect; % is set by controls: 0 for no effect and ±100 for the full control effect; nearly all actives have a fitted effect of over 50% in size
#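 Glycolytic pyruvate kinase of T. brucei was incubated with substrate, test compound and 130 uM ADP for 45 minutes at room temperature. Luminescent Kinase-Glo Plus signal was measured after 10 minutes.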
# An asterisk follows results filed as active; i = inactive; ? = inconclusive; . = no result shown; [ ] = another dose, or the depositor's remark. Unless noted, calls come from the whole dose curve.
SMILES,Shiga toxin inh,NS1 inh,SARS PLP yeast,LmPK inhibitor,Cycloheximide cs,Tb PYK inh
Fc1ccc(/C=N\Nc2cccc(F)c2)cc1,-9,19%,0%,-2%,-2,-4%
Cn1cccc1-c1nc2ccc(NC(=O)c3ccco3)cc2[nH]1,56,-7%,-7%,0%,44*,2%
CCOC(=O)c1snc(C(=O)NC2CCCCC2)c1N,161*,-109%,-5%,-1%,24*,-15%
Cc1ccc(NC(=O)c2cc(=O)c3ccccc3o2)cc1,125,-2%,3%,3%,29*,-10%
Cc1ccc(C(=O)N2CCN(c3ccc(NC(=S)NC(=O)c4cccs4)cc3)CC2)cc1,13,18%,1%,-2%,-2,-6%
CCCCc1c(O)nc(SCC(=O)N2CCOCC2)n(-c2ccc(C)cc2)c1=O,.,.,.,.,.,2%
O=C(CNc1ccccc1)N/N=C/c1cn(-c2ccccc2)nc1-c1ccccc1,54,22%,6%,-1%,9.7*,6%
CC[C@H]1C(c2cccc(Cl)c2)=NN(c2ccccc2)[C@@H]1CO,i,.,.,.,16,.
O=S(=O)(Nc1ccc(N2CCCCC2)cc1)c1cccs1,60*,-4%,-1%,0%,41*,-18%
NC(=O)c1ccsc1NC(=O)c1cc(=O)c2ccccc2o1,38,33%,-7%,-1%,44*,4%
CC(=O)Nc1ccc2nc3c(=O)[nH]c(=O)[nH]c3nc2c1,7,.,.,.,-2,.
O=C(Nc1cccnc1)c1ccccc1-c1ccccc1,-12,8%,0%,-4%,-1,2%
O=C(Nc1ccc(Cl)cc1)c1ccc2c(c1)OCO2,49*,-40%,-4%,-8%,30*,-8%
O=C(c1cc(-c2ccc(O)cc2)on1)N1CCCCCC1,61*,-6%,-5%,2%,34*,-10%
Cc1ccc(/C=N/NC(=O)c2cc3c(s2)CCCC3)o1,.,.,-7%,.,.,-1%
COC(=O)c1ccc(CSc2nnc(SCc3ccc(C(=O)OC)o3)s2)o1,-10,-18%,-1%,1%,-2,-17%
CC(=O)c1ccc(NC(=O)CC2Oc3ccc(C)cc3NC2=O)cc1 (stereo not drawn),.,.,.,.,.,-2%
CCCc1cc(C(=O)Nc2cc(OC)c(Cl)cc2OC)no1,12,-34%,-3%,1%,-3,3%
O=C(CSc1ccc2nnc(CCNC(=O)c3ccccc3)n2n1)Nc1ccc(F)cc1F,-21,2%,-3%,-10%,1,1%
Cc1ccc(-c2cn(-c3ccccc3)c(SCC(N)=O)n2)cc1C,43*,-24%,-11%,1%,37*,4%
COc1ccc(NC(=O)c2ccc(Cc3ccc(C)cc3)o2)cc1,29,-31%,-68%,4%,24*,2%
Cc1csc(NC(=O)c2ccc(Cl)nc2)n1,57*,-5%,0%,-2%,47*,1%
N/C(CC(=O)NC1CCCCC1)=N\OCC(=O)Nc1ccc(Cl)c(Cl)c1,-5,-3%,1%,7%,-3,-1%
CCN1CCN(c2ncnc3c2cnn3-c2ccc(Cl)cc2)CC1,74*,3%,-2%,1%,45*,-3%
CCCOc1ccc(OCCSc2ncccn2)cc1,81*,-9%,-6%,-20%,44*,-1%
SMILES,Shiga toxin inh,NS1 inh,SARS PLP yeast,LmPK inhibitor,Cycloheximide cs,Tb PYK inh
Cc1ccc2nc(-c3ccc(NC(=O)COc4ccccc4)cc3)sc2c1,.,.,.,.,.,0%
COC(=O)Nc1nc2ccc(Br)cc2s1,26,1%,1%,-4%,16,-14%
O=c1c2ccccc2nc(-c2ccccc2Cl)n1-c1ccc(O)cc1,-25,-5%,2%,5%,-5,7%
COc1ccc(C(c2nnnn2Cc2ccccc2)N2CCN(C(=O)c3ccco3)CC2)cc1 (stereo not drawn),-3,-8%,-2%,-2%,28*,3%
COC1=CC(=O)C=C(OC)C1(O)CC(C)=O,.,.,.,.,.,-11%
N#Cc1cc2cc3c(cc2nc1SCC(=O)N1CCCC1)OCCO3,51*,9%,1%,2%,19,3%
O=C(CS(=O)(=O)c1ccc(Cl)cc1)Nc1nc2ccc(Br)cc2s1,.,.,.,.,.,0%[15.4 µM]
Cc1cccc(-n2cnc3cc(C(=O)NCc4ccccc4Cl)ccc32)c1,.,.,.,.,.,2%
CCOc1ccc(CCNC(=O)c2ccc(CS(=O)(=O)Cc3ccccc3Cl)o2)cc1OCC,.,.,.,.,.,5%[15.4 µM]
CCOC(=O)c1c(NC(=S)Nc2ccc(Cl)cc2)sc(C)c1C,5,-1%,17%,2%,-2,-1%
CC1(C)CC(=O)C2=C(C1)Nc1ccccc1S2,-13,-2%,-1%,2%,5,-7%
CNC(=O)c1c(C)[nH]c(=S)c(C#N)c1-c1ccco1,8,14%,0%,29%,0,7.9µM*
CCOC(=O)C1=C(COC(=O)[C@@H](NC(=O)c2cccc(C)c2)C(C)C)NC(=O)NC1C (stereo partly drawn),.,.,1%,.,.,3%
COc1cccc(C(=O)Nc2ccc(NC(=O)C3CCCCC3)nc2)c1,22,2%,2%,0%,1,0%
Cc1cc(C)nc(N/N=C/c2cc3c(cc2[N+](=O)[O-])OCO3)n1,1,.,1%,-4%,15,0%
CC1CCN(c2nnc(-c3cccs3)c3ccccc23)CC1,60,-27%,-1%,5%,16*,6%
O=C(/C=C/c1ccc(Cl)cc1)Nc1nccs1,70*,.,1%,-8%,54*,1%
Cc1ccc2c(CSc3nc4ccccc4c(=O)n3CCCO)cc(=O)oc2c1C,109*,0%,1%,2%,9,3%
c1ccc(C(Cc2nc(-c3cccnc3)no2)c2ccccc2)cc1,9,-18%,-5%,-6%,-1,1%
S=C1NC(c2ccccc2)=NCN1c1ccc(Cl)cc1,81,1%,22%,4%,27*,-7%
COc1ccc(-c2nc3ccccc3o2)cc1NC(=O)c1cccc2c(Cl)cccc12,.,.,.,.,.,0%
Cc1cccc(OCCOC(=O)Nc2ccccc2)c1,-31,-6%,-10%,2%,16*,-6%
O=C1CSC(=S)N1N=C1CCCCCC1,17,-1%,16%,0%,14*,-6%
COc1ccccc1NCc1ccc([N+](=O)[O-])s1,-73,11%,?,4%,10,-6%
Cc1ccc(C(NC(=O)/C=C\c2ccc3c(c2)OCO3)C(=O)Nc2ccc3c(c2)OCO3)cc1 (stereo not drawn),-6,2%,-2%,2%,9,3%
